From PubChem
TEAD-YAP block: TEAD-YAP interaction inhibition, primary screen, TEAD-YAP interaction inhibitor project, luminescence, HEK-TIYL cells; TEAD-Gal4/YAP UAS-luciferase luminescence; inhibition, % at 9.12 µM; 640,000 compounds, 1.4% hits; AID 1259422, 2018; in the data active = inhibition above about 32%;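 also: 0% = median of test compound wells and 100% = reference inhibitor wells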
MITF primary: MITF inhibitors, primary screen, biochemical, AlphaScreen, human; 650,000 compounds, 0.91% hits; AID 1259374, 2018; AlphaScreen MITF homodimerization, bead proximity signal; inhibition, % at 2.6 µM; in the data active = inhibition above about 50%;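 also: 0% = vehicle wells with protein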
Target sequence (O75030 whole entry, looked up): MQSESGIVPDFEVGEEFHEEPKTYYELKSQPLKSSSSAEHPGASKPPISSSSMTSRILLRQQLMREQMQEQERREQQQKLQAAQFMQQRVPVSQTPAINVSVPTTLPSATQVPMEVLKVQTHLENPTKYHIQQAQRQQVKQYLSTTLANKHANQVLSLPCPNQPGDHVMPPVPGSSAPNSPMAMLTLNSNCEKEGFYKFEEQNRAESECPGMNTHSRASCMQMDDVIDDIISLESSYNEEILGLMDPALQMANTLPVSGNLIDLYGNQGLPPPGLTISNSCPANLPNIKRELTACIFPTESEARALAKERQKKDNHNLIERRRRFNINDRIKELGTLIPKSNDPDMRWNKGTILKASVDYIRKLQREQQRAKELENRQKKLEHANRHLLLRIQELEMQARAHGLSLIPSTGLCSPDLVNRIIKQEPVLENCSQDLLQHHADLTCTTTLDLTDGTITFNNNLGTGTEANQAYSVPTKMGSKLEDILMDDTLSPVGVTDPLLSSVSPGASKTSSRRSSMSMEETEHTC
FBW7 activator: FBW7 E3 ligase activators, primary screen, biochemical, AlphaScreen, human; F-box/WD repeat-containing protein 7 (Homo sapiens), Q969H0; AlphaScreen FBW7–phospho-cyclin E peptide binding, activator screen; normalized activity (activation), % at 26.1 µM; 650,000 compounds, 0.13% hits; AID 1259310, 2017; in the data active = normalized activity above about 1.9%;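 also: purified mutant Fbw7 with reduced substrate affinity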
GPR151 ag: activators of human GPR151, primary screen, cell-based, PathHunter beta-arrestin, luminescence. G-protein coupled receptor 151 (Homo sapiens), Q8TDV0. activation, % at 11.2 µM. PathHunter beta-arrestin GPR151 cells. AID 1508602, 2020. 650,000 compounds, 1% hits; in the data active = activation above about 4.9%;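 also: 0% = median of compound wells and 100% = cells with positive control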
* hit, by the source's call; nt = no result given. An excerpt weighted towards active compounds, which were near 3.5% of everything screened.

SMILES	TEAD-YAP block	MITF primary	FBW7 activator	GPR151 ag
Cc1ccc2nc(/C(C#N)=C/c3cc([N+](=O)[O-])ccc3O)[nH]c2c1	-4	11	0	0
Cc1ccc(-c2cn3ccccc3n2)cc1C	59*	6	0	-8
COc1cc(Nc2nc(C)cc(Nc3ccc(NC(C)=O)cc3)n2)cc(OC)c1OC	-1	15	0	1
O=C(Cn1cnc2sc3c(c2c1=O)CCCC3)NCC(=O)Nc1cccc(Cl)c1	-1	-9	0	0
Cc1cccc(N2CCN(C(=O)c3ccc4c(c3)NC(=O)CS4)CC2C)c1 (stereo not given)	60*	16	1	0
COc1cccc(/C=N/NC(=O)c2cc(-c3cccn3C)n[nH]2)c1O	38*	18	-1	0
Oc1c(C(O)(C(F)(F)F)C(F)(F)F)ccc2cccnc12	49*	47	0	-2
CCOC(=O)c1c(NC(=O)c2ccc(OC)c(OC)c2)sc(C)c1C	7	-1	0	0
O=C(NC1CCCC1)c1cc(-c2cccc(O)c2)on1	70*	-4	0	0
O=C1N=C(N2CCCCC2)S/C1=C\c1ccco1	-16	9	0	-2
COc1ccc(-c2nc(Nc3ccc(NC(C)=O)cc3)c3ncn(-c4ccccc4)c3n2)cc1	41*	10	1	0
CNC(=O)c1ccccc1Nc1cc(NC(=O)Cc2ccsc2)ncc1C(F)(F)F	77*	-9	0	0
COC(=O)c1ccc(OCC(O)CN2CCN(c3ccccn3)CC2)cc1 (stereo not given)	9	7	0	1
Cc1nn(C)c(C)c1-c1nc(NCCN2CCOCC2)c2ncn(-c3ccsc3)c2n1	38*	10	0	-2
COc1ccc2occ(C(=O)c3oc4ccc(Cl)cc4c3N)c2c1	57*	-10	0	-1
O=C1CCCN1CCCNc1nc(NC2CC2)c2ncn(-c3ccccc3)c2n1	42*	5	0	-2
CCC(C(=O)N1CCc2nc(C)[nH]c(=O)c2C1)c1ccccc1 (stereo not given)	-1	-3	0	0
CC(=O)NC(c1ccc(C)cc1)c1cc(Cl)c2cccnc2c1O (stereo not given)	28	28	0	0
O=C(CSc1nc2ccsc2c(=O)n1CCc1ccccc1)Nc1nccs1	-7	-1	0	-1
COCCCNc1c(-c2ccc(Cl)cc2)c(=O)c1=O	48*	-5	0	-1
Cn1ccnc1/C=C(\OC(=O)c1ccc(F)cc1)c1ccc(F)cc1	-10	-5	0	-1
c1ccc(-c2nc(NC3CC3)c3ncn(-c4ccccc4)c3n2)cc1	5	-2	0	-2
CCOC(=O)C1CCN(Cc2cc(Cl)c3cccnc3c2O)CC1	72*	43	0	-1
O=C(Nc1ccccc1C(F)(F)F)c1ccc(CN2CCN(c3ccccc3)CC2)cc1	47*	1	0	-1
COc1cccc(-c2nc3ccccc3c(=O)n2NC(=O)c2ccc(OC)c([N+](=O)[O-])c2)c1	1	4	0	2
SMILES	TEAD-YAP block	MITF primary	FBW7 activator	GPR151 ag
Cc1nc(N2CCCC2)c2ccsc2n1	-4	3	0	1
CCc1cccc(OCC(=O)Nc2ccccc2C(=O)O)c1	-27	9	1	-1
CCC(O)C1CCN(C(=O)c2cc(COc3ccc4ncccc4c3)on2)CC1 (stereo not given)	50*	-2	0	1
O=C(Nc1ccc2c(c1)N(C(=O)C1CCCO1)CC2)c1cc2ccccc2oc1=O (stereo not given)	57*	-5	0	-1
CCOC(=O)c1sc(C)c2c(=O)[nH]nnc12	2	1	0	0
CC(=O)Oc1ccc(C(=O)N2CCN(c3cccc(C)c3C)CC2)cc1	51*	7	0	1
COc1ccccc1-n1nc(C(=O)Nc2cc(OC)c(OC)c(OC)c2)c2ccccc2c1=O	32*	0	0	0
Cc1ccc(N)cc1S(=O)(=O)Nc1ccc(SC(F)F)cc1	-6	11	0	0
Cc1ncc(CO)c(/C=N/Nc2ccc3ccccc3n2)c1O	52*	5	-1	0
CC(C)(CO)NC(=O)c1cc(-c2ccc(Cl)cc2Cl)on1	48*	-15	0	-1
CC(C)N(C)c1nc(N)c2c(N)nc3c(c2c1C#N)CC(=O)N3C(C)(C)C	6	8	0	2
O=[N+]([O-])c1ccc(/C=C/c2ccc(O)cc2)cc1	49*	4	0	-11
Cc1nc2ncnn2c(NCC2CCCCC2)c1C	1	47	0	4
COc1cc(/C=C2/C(=O)N(c3cccc(Cl)c3)N=C2C)ccc1Oc1ccc([N+](=O)[O-])cc1C(F)(F)F	42*	-9	0	-1
Cc1sc(NC(=O)CN(C(=O)c2ccccc2)C2CCCC2)c(C(N)=O)c1C	41*	11	0	-1
CCOC(=O)CN1C(=O)c2ccccc2S1(=O)=O	0	-2	0	0
COc1ccc(CCNC(=O)CNS(=O)(=O)c2ccc3nc(C)sc3c2)cc1OC	0	8	1	1
CCOCCCNc1cc(C)nc2c(-c3ccc(F)cc3)c(C)nn12	-27	6	1	0
C=CCn1c(SCC(=O)Nc2ccc3c(c2)OCCO3)nnc1-c1cccs1	51*	10	0	0
COCOc1ccc(-c2ccc(C(=O)Nc3cccc(OC)c3)c(N3CCOCC3)n2)cc1	-13	-2	0	0
CCCSc1nnc2c(n1)OC(c1ccc(OC)c(C)c1)Nc1ccccc1-2 (stereo not given)	-29	8	0	2
COc1ccc(NC(=O)N2CCC(CN3CCOCC3)CC2)c(OC)c1	-2	9	0	4
O=C(O)c1cccc(NC(=O)c2ccc(Oc3ccccc3)cc2)c1	93*	15	1	-10
NC(=O)c1ncccc1Nc1ccnc(Nc2ccc(N3CCOCC3)cc2)c1	49*	35	0	0
Oc1c(C(c2cccnc2)N2CCOCC2)cc(Cl)c2cccnc12 (stereo not given)	17	42	0	0
COCCn1c(=S)[nH]c2cc(Cl)ccc21	2	3	0	1
